From PubChem BioAssay (NCATS)
A number with no mark means an inactive call. Results filed as inconclusive are left out. Calls of active or inactive are those of the source. The call rests on the fitted dose curve; in most records, active means well fitted inhibition curve with a large enough effect; inconclusive means small, poorly fitted or top-dose-only effect; inactive means no such curve, though single readings can be large or run the other way.

Target: Single-stranded DNA cytosine deaminase (Homo sapiens) (UniProt Q9GZX7)
Test: Validation qHTS assay for inhibitors of Activation Induced Cytidine Deaminase (AID): AID signal (AID 1347429); further: potency means the concentration at half of the fitted maximal effect; on activity change, negative = inhibition: on the % scale 0 is the no-effect control and ±100 the full control effect
Conditions: Recombinant AID, FRET ssDNA deamination with UDG, fluorescence; series mostly up to 115 µM; activity change, negative = inhibition: at the top concentration
Summary of the method: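 Compounds (up to 114 uM final) are tested against AID plus UDG using DJC20/DJC23 FRET substrate. Reactions incubate 4 hr at room temperature, receive NaOH for 30 min, and are read at Ex 540/Em 590 nm.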

Sequence of Single-stranded DNA cytosine deaminase (Homo sapiens) (Q9GZX7 whole entry, looked up): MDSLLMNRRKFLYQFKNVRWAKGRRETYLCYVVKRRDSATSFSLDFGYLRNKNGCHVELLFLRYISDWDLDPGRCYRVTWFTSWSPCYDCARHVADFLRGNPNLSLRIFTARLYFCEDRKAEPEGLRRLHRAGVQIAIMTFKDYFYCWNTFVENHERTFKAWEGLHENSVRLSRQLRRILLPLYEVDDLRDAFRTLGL

Structure (SMILES)	activity change, negative = inhibition [%]	Potency
CCCNC(=O)NS(=O)(=O)c1ccc(Cl)cc1	14.9	–
CC1(C)CCC2=C(O1)c1ccccc1C(=O)C2=O	–	7.08 µM (active)
CC/C(=C(\c1ccccc1)c1ccc(OCCN(C)C)cc1)c1ccccc1	11.6	–
O=c1cc(-c2ccc(O)cc2)oc2cc(O)cc(O)c12	0.472	–
CC(C)(C)c1ccc(C(O)CCCN2CCC(C(O)(c3ccccc3)c3ccccc3)CC2)cc1 (configuration not stated)	-1.19	–
Clc1ccc(C(c2ccc(Cl)cc2)n2cc[n+](CC(OCc3ccc(Cl)cc3Cl)c3ccc(Cl)cc3Cl)c2)cc1 (configuration not stated)	-4.96	–
NC(N)=Nc1nc(CSCC/C(N)=N/S(N)(=O)=O)cs1	15.1	–

Test system: not listed separately
Test: Primary qHTS for inhibitors of La Crosse Virus (LACV) - induced cell death in SH-SY5Y cells (AID 1508616);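 further: top concentration of the series differs between compounds; 0% = infected DMSO wells and 100% = uninfected DMSO wells; higher means more rescue of cells from virus-induced death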
Conditions: SH-SY5Y LACV cytopathicity rescue, ATP luminescence, 6 d; series mostly up to 4.29 µM; activity change: at the top concentration
Summary of the method: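 Screening measures cell viability in LACV-infected SH-SY5Y cultures. Compound was added before virus (0.01 MOI), and ATP was detected by luminescence 6 days later.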

Structure (SMILES)	activity change	outcome
COC[C@@H](c1ccc(C(F)(F)F)cc1)N1CCN(C2(C)CCN(C(=O)c3c(C)ncnc3C)CC2)C[C@H]1C	-2.35%	–
CN(C)c1cc(NC(=O)CNC(C)(C)C)c(O)c2c1C[C@@H]1C[C@H]3[C@H](N(C)C)C(=O)C(C(N)=O)=C(O)[C@@]3(O)C(=O)C1=C2O	28.2%	–
N#C[C@H]1C[C@H]2C[C@@H]2N1C(=O)[C@@H](N)C12CC3CC(CC(O)(C3)C1)C2	1.47%	–
O=C(O)c1cc(-c2ccccc2)nc2ccccc12	–	inactive
CCCNC(=O)NS(=O)(=O)c1ccc(Cl)cc1	–	inactive
OC[C@@H](O)[C@H](O)[C@H](O)[C@@H](O)CO	–	inactive
CCN(CC)CCNC(=O)c1ccc(N)cc1	–	inactive
CC/C(=C(\c1ccccc1)c1ccc(OCCN(C)C)cc1)c1ccccc1	–	inactive
O=c1cc(-c2ccc(O)cc2)oc2cc(O)cc(O)c12	12.6% [at 9.63 µM]	–
CC(C)(C)c1ccc(C(O)CCCN2CCC(C(O)(c3ccccc3)c3ccccc3)CC2)cc1 (configuration not stated)	–	inactive
